Among the data in the supplement of paper PMC13380429 are morphology score values, retold here.

Structures are written as SMILES.

In this assay the test system is Vero E6 infected with SARS-CoV-2. Nature of the assay: morphology score (similarity to uninfected cells); higher = more like uninfected cells. Particulars: 24 h.
`Nc1ncnc2c1ncn2[C@H]1CC[C@@H](CO)O1` [dideoxyadenosine] (10 µM) gave a morphology score of 0.103. Next, `C[C@H](CCC(=O)O)[C@H]1CC[C@H]2[C@@H]3CC[C@@H]4C[C@H](O)CC[C@]4(C)[C@H]3CC[C@]12C` [lithocholic-acid] (10 µM): 0.0318; `COc1ccc(-c2oc3c(CC=C(C)C)c(O[C@@H]4O[C@H](CO)[C@@H](O)[C@H](O)[C@H]4O)cc(O)c3c(=O)c2O[C@@H]2O[C@@H](C)[C@H](O)[C@@H](O)[C@H]2O)cc1` [icariin] (10 µM): 0.141; `CCC(CC)(NC(=O)C(C)C)C(=O)N[C@@H](CCCNC(=N)N)C(=O)NC1(C(=O)NC(c2ccc(F)cc2)c2ccc(F)cc2)CCCC1` (10 µM): -0.044. To `Cn1c(C#N)ccc1-c1ccc2c(c1)C(C)(C)OC(=S)N2` [tanaproget] (10 µM) belongs 0.0429; to `C[C@]12COC(=O)C[C@@H]1CC[C@@H]1[C@@H]2CC[C@@]2(C)[C@H]1CC[C@]2(C)O` [Oxandrolone] (10 µM), 0.0356. In turn, `NCCCNCCSP(=O)(O)O` [amifostine] (10 µM) showed a morphology score of 0.164. To `O=C/C=C/c1ccccc1` [cinnamaldehyde] (10 µM) belongs -0.0291; to `CCCCCCCCCCCC(=O)N(CCO)CCO` [lauric-diethanolamide] (10 µM), -0.121; to `Cc1ncc(Cl)cc1NCc1ccc(C(=O)N[C@@H](CC2CCCC2)C(=O)NC2CC2)s1` (10 µM), 0.0746. To `O=C(Nc1ccccc1)N[C@H]1C[C@H](C(=O)O)Nc2cc(Cl)cc(Cl)c21` (10 µM) belongs -0.146.

On to `C1=N/C2=N/c3ccc(OCCN4CCCC4)c(c3)COC/C=C/COCc3cccc(c3)C(=C1)N2` [pacritinib] (0.833333 µM), for which the morphology score is 0.286. To `C=CC(=O)N1CCC[C@@H](n2nc(-c3ccc(Oc4ccccc4)cc3)c3c(N)ncnc32)C1` [ibrutinib] (10 µM) belongs 0.197; to `Cc1ccc(S(=O)(=O)/C=C/C#N)cc1` (0.833333 µM), 0.173. Next, `O=C(O)c1cc(O)c2c(c1)C(=O)c1cccc(O)c1C2=O` [rhein] (10 µM): 0.272; `CC(C)CN(C[C@@H](OP(=O)(O)O)[C@H](Cc1ccccc1)NC(=O)O[C@H]1CCOC1)S(=O)(=O)c1ccc(N)cc1` [fosamprenavir] (10 µM): -0.123. To `NCC(=O)O` (10 µM) belongs 0.146; to `CN(C)C(=O)N[C@H]1CC[C@H](CCN2CCN(c3cccc(Cl)c3Cl)CC2)CC1` [cariprazine] (10 µM), -0.0979; to `O=C(O)CCc1ccc(NCc2cccc3c2CCCN3CCOc2ccccc2)cc1F` (10 µM), -0.0144. `CC(C)(C)c1ccc(C(=O)Nc2cn3cc(-n4ccnc4)ccc3n2)cc1` (10 µM) had a morphology score of -0.0468. Turning to `COc1cc2c(NC3CCN(C(C)C)CC3)nc(C3CCCCC3)nc2cc1OCCCN1CCCC1` (10 µM), the morphology score worked out at 0.297. To `O=C(Nc1cccnc1)N1CCC(Cc2cccc(Oc3ccc(C(F)(F)F)cn3)c2)CC1` (0.833333 µM) belongs 0.191. With `CN(C/C=C/C#CC(C)(C)C)Cc1cccc2ccccc12` [terbinafine] (10 µM), the morphology score stood at 0.413. To `Cc1cc(=O)[nH]c(=S)[nH]1` [methylthiouracil] (10 µM) belongs 0.0905. To `CC(C)Nc1cccnc1N1CCN(C(=O)c2cc3cc(NS(C)(=O)=O)ccc3[nH]2)CC1` [delavirdine] (10 µM) belongs 0.0195; to `NCC(CC(=O)O)c1ccccc1` (stereo not given) [fenigam] (10 µM), 0.256; to `CN(C)CCCNC(=O)c1ccc(-c2cc(O)c3ncccc3c2)cc1` (0.833333 µM), -0.00508. As to `CC(Cc1ccc(O)cc1)NCC(O)c1cc(O)cc(O)c1` (stereo not given) [fenoterol] (10 µM), the morphology score is -0.0121. Next, `c1cc2c3c(c1)c1c(n3CCNC2)CCCC1` (10 µM): -0.0322. Next, `Cc1cccc(C)c1NC(=O)c1ccc(N)cc1` [ameltolide] (10 µM): -0.146; `O=C(O)[C@]1(Cc2cccc(Nc3nccs3)n2)CC[C@@H](Oc2cccc(Cl)c2F)CC1` (0.833333 µM): 0.175; `CCOC(=O)OC(C)OC1=C(C(=O)Nc2ccccn2)N(C)S(=O)(=O)c2ccccc21` (stereo not given) [ampiroxicam] (10 µM): -0.00273.

As for `c1coc(-c2nnc3sc(C4CCCCC4)nn23)c1` [cardionogen-1] (10 µM), the morphology score turned out to be 0.254. To `Cc1cc(C(C)(C)C)cc(C)c1CC1=NCCN1` [xylometazoline] (10 µM) belongs -0.0246; to `O[C@H]1CC[C@H](Nc2ncc3nc(Nc4c(F)cc(F)cc4F)n([C@H]4CCOC4)c3n2)CC1` (0.833333 µM), 0.103; to `COc1ccc(CCNCc2ccc(OCc3ccc(Cl)nc3)c(OC)c2)cc1OC` (10 µM), 0.078. Compound `CCN(CC)C(=O)/C(C#N)=C/c1cc(O)c(O)c([N+](=O)[O-])c1` [entacapone] (10 µM) displayed a morphology score of 0.149. To `C[C@@]1(O)[C@H](O)[C@@H](CO)O[C@H]1n1ccc(N)nc1=O` (10 µM) belongs 0.0553; to `C=CCN1CCc2cc(O)c(O)cc2[C@H](c2ccccc2)C1` (10 µM), -0.0101; to `C=CC(=O)Nc1cccc(Oc2nc(Nc3ccc(N4CCN(C)CC4)cc3OC)ncc2Cl)c1` (0.833333 µM), -0.0953.
